Test results from publication PMC11062922 (Nature Chemical Biology, 2023).

What follows are compounds tested on GSK3A. Details: read-out: apparent Kd; compound concentrations:100 nM and 1000 nM (sheet 'Samples'); n = 1.
Design: species or system human, MV4-11 + K-562 + COLO205 + SK-N-BE2 + OVCAR-8
Compound `COc1cccc(C2=C(c3cn(C)c4ccccc34)C(=O)NC2=O)c1` [RO0318649-000] has a potency estimated from few doses of 802 nM. `Cn1cc(C2=C(c3c4n(c5ccccc35)CCN(C(N)=S)C4)C(=O)NC2=O)c2ccccc21` [RO0319377-000] gave a potency estimated from few doses of 427 nM. In the case of `COc1cccc(C2=C(Nc3cc(Cl)c(O)c(Cl)c3)C(=O)NC2=O)c1` [SB-390767], the potency estimated from few doses is reported as 528 nM. For `O=C(Nc1n[nH]c2nc(-c3cccs3)c(Br)cc12)C1CCCC1` [SB-743341], the potency estimated from few doses was 529 nM. `COc1cccc(C2=C(Nc3ccc(Cl)c(C(=O)O)c3)C(=O)NC2=O)c1` [SB-390769] gave a potency estimated from few doses of 323 nM. In the case of `COc1ccc(C2=C(Nc3cccc(C(=O)O)c3)C(=O)NC2=O)cc1` [SB-390765], the potency estimated from few doses is reported as 82.8 nM. `CN(C)CC1CCn2c(c(C3=C(c4cn(C)c5ccccc45)C(=O)NC3=O)c3ccccc32)C1` (stereo not drawn) [RO0318830-000] showed a potency estimated from few doses of 43.8 nM. In the case of `O=C(Nc1n[nH]c2cc(-c3ccco3)ccc12)C1CC1` [SB-737447], the potency estimated from few doses is reported as 498 nM. `O=C(Nc1n[nH]c2nc(-c3cccs3)c(Br)cc12)C1CC1` [SB-735297] gave a potency estimated from few doses of 1290 nM. For `Cc1nnc(-c2ccc3occ(-c4ccc(S(C)=O)cc4)c3c2)[nH]1` (stereo not drawn) [TPKI-85], the potency estimated from few doses was 339 nM. `Cn1cc(C2=C(c3c4n(c5ccccc35)CCC(CN)CC4)C(=O)NC2=O)c2ccccc21` (stereo not drawn) [RO0319371-000] showed a potency estimated from few doses of 608 nM. `Nc1n[nH]c2nnc(-c3ccccc3)c(-c3ccccc3)c12` [GW554060X] gave a potency estimated from few doses of 424 nM.
